Source: PubChem BioAssay (Sanford-Burnham Center for Chemical Genomics)
TWEAK Fn14 block – inhibitors of TWEAK-Fn14 signaling, primary screen, luciferase reporter cells, uHTS; inhibition, % at 10 µM; TWEAK-stimulated Fn14 reporter cells, luciferase luminescence, 8 h; 360,000 compounds, 2% hits; in the data active means inhibition above about 50%
CF NFkB block – inhibitors of PAF-induced NF-kB signaling, primary screen, cell-based, GFP fluorescence, uHTS; AID 588850, 2011; KKLEB NF-kB-GFP reporter, GFP fluorescence overnight; 360,000 compounds, 0.86% hits; inhibition, % at 5 µM;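 active means at least 50% inhibition at 5 µM, scaled per plate between neutral and stimulator controls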;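 further: PAF is a Pseudomonas aeruginosa culture filtrate used as stimulus; plate controls were PAF-stimulated DMSO wells for no effect and unstimulated DMSO wells for full effect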
Peg3 promoter – Peg3 promoter-driven luciferase inhibitors, primary screen, cell-based, HeLa, luciferase luminescence; HeLa PEG-Prom luciferase reporter, overnight; inhibition, % at 20 µM; 360,000 compounds, 1.7% hits;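 active means inhibition of at least 50% at 20 µM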
HIF-2a inh – HIF-2a reporter inhibitors, primary screen, luminescence, 786-0 RCC cells | inhibition, % at 18.8 µM | AID 624352, 2012 | 786-0 RCC cells HIF-2a reporter, luciferase luminescence, overnight | 360,000 compounds, 0.72% hits;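 active means inhibition of the luminescence signal of 40% or more relative to plate controls, in a single-dose primary screen at 18.75 µM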
TROY NFkB inh – inhibitors of TROY-driven NF-kB signaling, primary screen, Q293 LMP1-TROYcd cells, NF-kB luciferase, uHTS; Q293 LMP1-TROYcd NF-kB luciferase reporter, 4 h; inhibition, % at 10 µM; 360,000 compounds, 0.98% hits;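 active means compounds whose plate-normalised and pattern-corrected inhibition of the luciferase reporter signal at the single screening dose is 50% or more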
KKLEB tox – cytotoxicity in KKLEB CF airway cells, primary screen, cytotoxicity control for CF NF-kB inhibitor project, cell-based, uHTS, fluorescence assay plates; activity change (cytotoxicity), % at 5 µM; 360,000 compounds, 0.36% hits; KKLEB CF airway cells viability, ATPlite luminescence, overnight; stronger effect = lower value; cells stimulated with P. aeruginosa culture filtrate;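 active means corrected activity change at or below -50% at 5 µM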
* hit, by the source's call; . = not tested or not shown. A selection: hits, their analogues and other compounds. The true share with any hit is near 3.9%.

SMILES	TWEAK Fn14 block	CF NFkB block	Peg3 promoter	HIF-2a inh	TROY NFkB inh	KKLEB tox
CCNC(=S)N/N=C/c1cn(Cc2ccc(F)cc2)c2ccccc12	-1	-29	11	-3	12	8
CC(O)c1c(OCc2ccccc2)ncnc1OCc1ccccc1 (configuration not stated)	4	29	7	-31	.	0
Oc1ccc(C[C@@H]2CNCCN2CCC23CC4CC(CC(C4)C2)C3)cc1	-2	8	51*	1	12	-11
COc1ccc(-c2cc3nc(NCCN4CCCC4)n(C)c(=O)c3s2)cc1OC	-15	-24	-21	1	-25	1
CCOC(=O)C1CCN(C(=O)c2ccc(Oc3cc(Cl)cc(Cl)c3)o2)CC1	-6	-1	14	14	-4	-10
O=C1CCC2(CC1)NC(=O)N(c1ccccc1)N2	-8	-8	-2	4	3	4
CN(C)S(=O)(=O)c1ccc(C(=O)NCCOc2ccccc2)cc1	-5	-6	-192	-189	-32	1
Cc1nc(-c2coc3cc(O)c(C)cc3c2=O)cs1	65*	-13	-24	-121	34	0
O=c1c(Sc2ccccc2)c(C(F)(F)F)[nH]n1-c1ccccc1	7	21	34	9	53*	3
OCn1c2ccccc2c2ccccc21	3	-15	13	10	-25	-5
CCOc1ccc(C(=O)NCCCCNC(=O)c2ccc(OCC)cc2)cc1	-15	1	-93	-25	7	12
COc1ccc2cc(C(N)=O)/c(=N\NC(=O)c3ccccc3)oc2c1	89*	-31	-24	-42	58*	-6
O=C(Nc1cccc(Cl)c1Cl)C1CCN(c2ncccn2)CC1	19	-6	9	1	-3	6
CCCc1c(-c2ccc(O)cc2)nn(-c2ccc(O)cc2)c1-c1ccc(O)cc1	1	30	23	32	75*	-5
NC(=O)C1CCN(c2ncnc3c2c(-c2ccccc2)cn3-c2ccccc2)CC1	6	17	61*	22	-15	-3
O=C(c1cc2nc(-c3ccccc3)cc(-c3ccccc3)n2n1)N1CCN(C(=O)c2ccco2)CC1	39	8	50*	24	11	-1
Cn1nnnc1SCc1nc2scc(-c3ccccc3)c2c(=O)[nH]1	0	-6	2	-42	-6	-5
COc1ccc(NC(=S)N(CCCN2CCCC2)Cc2cccn2Cc2ccc(Cl)cc2)cc1Cl	-28	26	103*	-13	-3	-12
CCOc1ccccc1Nc1nnc(SCc2nnc(-c3cc(OC)c(OC)c(OC)c3)o2)s1	32	-4	65*	2	-5	-2
Cn1cc(C=O)c(-c2ccc3c(c2)OCCCO3)n1	71*	6	-115	-57	25	-14
S=c1[nH]nc(-c2ccncc2)n1/N=C/C=C/c1ccccc1	41	24	-10	17	18	-8
CCC(=O)N1CCN(c2ccccc2NC(=O)COc2cc(C)ccc2C(C)C)CC1	-7	8	52*	5	9	-3
O=C(Cc1ccc(Cl)cc1)Nc1ccc(CN2CCCCC2)cc1	-1	4	-1	12	-18	-6
CCOc1cc(/C=C/C(=O)c2ccc(C)cc2)ccc1OCC(=O)N(C)C	59*	24	49	23	-4	-54*
CN(Cc1ccccc1F)C(=O)CN1c2cccc3cccc(c23)S1(=O)=O	2	-12	-8	6	-31	9
SMILES	TWEAK Fn14 block	CF NFkB block	Peg3 promoter	HIF-2a inh	TROY NFkB inh	KKLEB tox
COc1ccc(C(=O)Nc2ccc3c(c2)C(=O)c2ccccc2C3=O)cc1OC	-29	-4	-62	-51	-45	-2
Cc1ccc(NC(=O)CN2C(=O)C3CCCCN3C(=O)c3ccccc32)cc1 (configuration not stated)	53*	3	5	9	.	8
CCOC(=O)NC(NC(=S)Nc1ccc(OC)cc1)C(Cl)(Cl)Cl (configuration not stated)	-7	-4	13	20	1	12
Cc1cc(C(=O)c2ccc(Cl)cc2)c(NC(=O)CCl)s1	-27	48	89*	4	-7	-46
O=C(COc1cccnc1[N+](=O)[O-])Nc1ccccc1Sc1ccccc1	-20	-6	5	15	11	-8
Cc1ccc(Nc2nc(CSc3nnnn3C)cs2)cc1	63*	-21	-243	-192	33	-5
CC1(C)C2CCC1(CS(=O)(=O)N1CCN(c3ccccc3F)CC1)C(=O)C2 (configuration not stated)	0	-5	14	-3	-3	14
CN(C)CCNC(=O)c1cccc2ccc(-c3ccc(-c4ccccc4)cc3)nc12	-44	-52	93*	10	-66	-9
Cc1ccc(NC(=S)NNC(=S)Nc2cccc(C(F)(F)F)c2)cc1	-33	3	-10	-51	-28	-22
Cc1ccc(C2=Nc3ccccc3N=C(c3ccco3)C2)c(O)c1	34	14	-30	-34	50*	-10
Cc1cccc(N(C(=O)c2snc(C(N)=O)c2N)C(C(=O)NCC2CCCO2)c2cccs2)c1 (configuration not stated)	-9	4	21	9	-21	0
CC(=O)Oc1ccc(C(=O)NCCc2ccccc2)cc1	60*	1	-138	-34	18	3
CCC(C)c1ccc(S(=O)(=O)N2CCN(C(C)C(=O)NC3CCCC3)CC2)cc1 (configuration not stated)	87*	-10	10	10	-18	10
Cc1ccc(NS(=O)(=O)c2cccc(C(=O)NCC3(N(C)C)CCCCC3)c2)cc1	12	5	-4	14	13	10
CCN(CC)c1ccc(-c2c(C#N)c(N)nc(OC)c2C#N)cc1	-23	12	53*	12	15	-22
CCOC(=O)CNC(=O)CCCCCC(=O)NCC(=O)OCC	1	6	-3	12	5	-12
Cc1ccc(NC(=O)c2cc3ccccc3o2)cc1Cl	-14	3	-322	-319	-72	-12
O=S(=O)(c1ccc(OC(F)(F)F)cc1)N1CCC(O)(c2cccc(C(F)(F)F)c2)CC1	16	3	19	15	58*	2
O=C(O)c1ccccc1C(=O)NCCc1ccc(Cl)cc1	7	10	3	-3	-1	1
Cc1c2cnn(CC(=O)NCCCN3CCCCC3C)c(=O)c2c(C)n1Cc1ccccc1 (configuration not stated)	19	-28	-3	5	-1	20
